PNC assembly inh – inhibitors of perinucleolar compartment assembly; activity change (PNC), negative = inhibition, % at 10 µM; PC3M PTB-GFP, PNC prevalence imaging, 16 h; stronger effect = lower value; actives 3.1% (n = 140,000);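 active means readout at or below -70, meaning at least 70% loss of cells showing the perinucleolar compartment, a nuclear body marking cancer cells; inconclusive means readout between -30 and a set limit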;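 further: plate controls were DMSO wells for no effect and camptothecin positive control wells for full effect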
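PC3M cells stably expressing PTB-GFP, 750–1000 cells/well, treated 16 h at 37 °C with compound (23 nl of library stock), in duplicate. After paraformaldehyde fixation and Hoechst stain, imaged at 20x; PNC prevalence scored by image analysis.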
HPGD block – blocks human HPGD enzyme activity | purified HPGD, NADH fluorescence kinetic, PGE2 substrate | Potency, µM, for inactives: at the top dose activity change, negative = inhibition, actives largely listed as inhibitors | actives 4.3% (n = 150,000) | AID 894; further: potency means the concentration at half of the fitted maximal effect
Target sequence (P15428 whole entry, looked up): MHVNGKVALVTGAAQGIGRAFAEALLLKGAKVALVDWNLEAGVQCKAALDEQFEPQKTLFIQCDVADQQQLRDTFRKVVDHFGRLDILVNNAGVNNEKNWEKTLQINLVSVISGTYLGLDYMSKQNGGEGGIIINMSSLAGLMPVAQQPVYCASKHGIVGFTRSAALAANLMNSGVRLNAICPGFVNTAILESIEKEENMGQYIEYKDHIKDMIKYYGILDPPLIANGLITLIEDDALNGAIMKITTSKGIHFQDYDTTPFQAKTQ
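20 nM HPGD preincubated 15 min at room temperature with compound in 50 mM Tris-HCl pH 8, 0.01% Tween 20. Started with 1 mM NAD+ and 30 uM prostaglandin E2; NADH fluorescence (360/450 nm) read 5 times over 30-s intervals, last minus first.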
IMPase inh – cell-permeable inhibitors of inositol monophosphatase (IMPase). inhibition (IP1 accumulation), % at 46.1 µM. CHO-M1 cells, IP1 accumulation, HTRF TR-FRET ratio. P97697. AID 901. 120,000 tested, under 10 active; active means well fitted curve in the direction sought with a large enough effect in the signal ratio, not every such curve was filed as active; inconclusive means small, poorly fitted or top-dose-only effect, or a change in a side signal; inactive means no such curve, though single readings can be large or run the other way; the % refers to the signal ratio;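 further: cells stimulated with carbachol in lithium chloride buffer; plate controls were DMSO basal wells for no effect and reference inhibitor wells for full effect; higher means more IMPase inhibition seen as more IP1 and lower FRET ratio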
Target sequence (P97697 whole entry, looked up): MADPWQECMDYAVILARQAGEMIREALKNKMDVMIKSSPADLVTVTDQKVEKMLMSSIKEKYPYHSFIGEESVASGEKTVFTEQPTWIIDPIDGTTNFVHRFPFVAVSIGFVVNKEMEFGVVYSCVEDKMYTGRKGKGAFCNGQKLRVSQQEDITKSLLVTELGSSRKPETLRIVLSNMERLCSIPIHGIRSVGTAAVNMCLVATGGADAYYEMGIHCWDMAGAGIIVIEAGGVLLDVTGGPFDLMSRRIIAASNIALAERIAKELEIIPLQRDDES
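Carbachol-driven Gq signalling in CHO-M1 cells (2000/well) generates IP1. Compounds that block IMPase raise IP1 and so reduce the FRET signal from Eu-anti-IP1 and d2-IP1 after a 10 min room-temperature lysis.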
ALDH1A1 inh – inhibitors of human aldehyde dehydrogenase 1A1. P00352. Purified ALDH1A1, NADH fluorescence, propionaldehyde substrate. Potency, µM (doses to about 75.3 µM), for inactives: top-dose activity, negative = inhibition, hits mostly inhibitors. actives 7.3% (n = 220,000). AID 1030;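 further: potency means the concentration at half of the fitted maximal effect; plate controls were no enzyme wells and a reference inhibitor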
IMPase Li cell – IMPase inhibition in cells with lithium potentiation. CHO-M1 cells, IP1 TR-FRET (IP-One), carbachol + lithium. Potency, µM (series often up to 59.4 µM), inactives show at the highest dose activity, negative = IMPase inhibition, actives largely listed as inhibitors. actives 0.35% (n = 210,000); active means well fitted inhibition curve with a large enough effect; inconclusive means small, poorly fitted or top-dose-only effect; inactive means no such curve, though single readings can be large or run the other way;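 further: IP1 builds up when IMPase is blocked and the TR-FRET signal falls; potency means the concentration at half of the fitted maximal effect; plate controls were basal vehicle for no effect and high inhibitor control for full effect; nearly all actives have a fitted effect of over 50% in size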
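IP1 accumulation measured by competitive TR-FRET in lysed CHO-M1 cells after 30 min compound exposure at 37C, with a small lithium addition to potentiate weak responses. Hill-equation AC50 from ratio and donor-channel data.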
* hit, by the source's call; ? = inconclusive; · = not tested or not shown; [ ] = dose if it differs, or a comment. The list is not random: actives were taken first. Their share in the collection is about 11%. Unless noted, the call rests on the fitted dose curve; in most records, active means well fitted inhibition curve with a large enough effect (not every such curve was filed as active); inconclusive means small, poorly fitted or top-dose-only effect, or another doubt; inactive means no such curve, though single readings can be large or run the other way. Unless noted, on the % scale 0 is the no-effect control and ±100 the full control effect.

SMILES	PNC assembly inh	HPGD block	IMPase inh	ALDH1A1 inh	IMPase Li cell
CCOc1cc2c(cc1/C=C1/NC(=O)N(CC(=O)OC)C1=O)OCO2	·	·	·	11µM*	-2%
O=C(NC(=S)Nc1ccccc1)c1ccc(-c2ccccc2)cc1	-7	-15%	·	?	-2%
CCOC(=O)CSc1nc2cc(C(=O)N3CCCC3)ccc2c(=O)n1Cc1ccccc1	24	-5%	9	25µM*	23%[38.3 µM]
CC(=O)OCCCNc1cc(Sc2ccc(Cl)cc2)c2nonc2c1[N+](=O)[O-]	45	13µM*	4	?	28%
CCCC(=O)Nc1nc(C)c(C(C)=O)s1	·	·	·	?	8.9µM*
Cn1cccc1C(=O)N1CCC2(CCCN(Cc3ccc(C#N)cc3)C2)CC1	·	-2%	·	-14%	17%
CC/C=C\C/C=C\C/C=C\C/C=C\C/C=C\C/C=C\CCC(=O)O[C@H](COCCCCCCCCCCCCCCCC)COP(=O)([O-])OCC[N+](C)(C)C	·	-5%	·	1%	-11%
Cc1ccc2nc(NC(=O)CSc3ncnc4c3oc3ccccc34)sc2c1	-108*	-18%	-2	7%	?
CC(C)(C)C1CCc2c(sc(NC(=O)c3ccc(Cl)cc3)c2C(=O)NCc2ccco2)C1 (centres undefined)	·	·	3	·	·
COCc1nnc(NC(=O)c2sc3ccccc3c2Cl)s1	5	32µM*	-3	?	-20%[38.3 µM]
Cc1cccc(C(=O)NC(C(=O)Nc2ccccc2N2CCOCC2)C(C)C)c1 (centres undefined)	·	·	·	2%	1%
CCOc1ccc(NC(=O)CC)cc1	·	·	·	13%	0%
CCCCOc1ccc(-c2cn3ccccc3n2)cc1[N+](=O)[O-]	?	-11%	·	10µM*	9%
CS(=O)(=O)c1ccc2nc(NC3(C(F)(F)F)N=C4SCCN4C3=O)sc2c1 (centres undefined)	-106*	0%	-8	5%	-5%[38.3 µM]
Cc1ccc(C)c(NC(=O)CSc2nnc([C@@H]3CCCN3C(=O)OC(C)(C)C)o2)c1	-119*	·	9	5%	·
O=C(COc1ccc(Cl)cc1)N1CCN(c2ccc([N+](=O)[O-])c(N3CCOCC3)c2)CC1	-2	-10%	·	?	6%
O=C(OCC(=O)N1c2ccccc2Sc2ccccc21)c1ccc[n+]([O-])c1	·	·	·	24µM*	-2%
CCCC(=O)NCc1ccncc1	·	·	·	-3%	-2%
CC(C)[C@H](Nc1ncnc2nc[nH]c12)C(=O)O	·	-5%	·	2%[13.5 µM]	-6%
Cc1ccc2c(c1)N(CC(=O)OCC(=O)NCc1ccccc1)C(=O)CO2	·	·	·	5%	-2%
COc1ccc2nc(NC(=O)CSc3ccccc3)sc2c1	?	-29%	15	28µM*	-32%[38.3 µM]
COc1ccc(CCNC2CC(=O)N(CCc3ccc(OC)c(OC)c3)C2=O)cc1 (centres undefined)	-18	-10%	-4	18µM*	27%[38.3 µM]
Cc1c(Cc2ccccc2)sc(NC(=O)C(C)(C)C)c1C(N)=O	·	·	·	8.9µM*	9%
CC1CCN(C(=O)c2cc(N3C(=O)C4C5CCC(C5)C4C3=O)ccc2Cl)CC1 (centres undefined)	·	·	·	0%	-5%
O=C(Nc1ccccc1)N1CCCN(Cc2ccccc2F)C1	-17	25µM*	-1	2%	5%[38.3 µM]
SMILES	PNC assembly inh	HPGD block	IMPase inh	ALDH1A1 inh	IMPase Li cell
NCCCCCCNS(=O)(=O)c1cccc2ccccc12	·	-26%	-4	13µM*	2%
CC(=O)OCC(=O)[C@]12OC(C)(C)O[C@@H]1C[C@H]1[C@H]3CC=C4C[C@@H](O)CC[C@]4(C)[C@H]3CC[C@]12C	·	-2%	·	4%[13.5 µM]	8%
COc1cccc([C@@H]2Oc3ccc(Br)cc3C(=O)[C@H]2OC(=O)NS(=O)(=O)c2ccc(C)cc2)c1	·	-6%	·	4%	-9%
CC(C)NC(=S)NNc1nc2ccccc2s1	·	·	·	0.56µM*	-9%
Cc1cccc(Cn2cc(/C=C(/C#N)C(=O)Nc3cccc(Cl)c3)c3ccccc32)c1	·	·	-6	·	·
CCc1ccccc1NC(=O)CSC1=C(C#N)C(c2ccc3c(c2)OCO3)C2=C(CCCC2=O)N1 (centres undefined)	?	-20%	8	25µM*	12%[38.3 µM]
CON(C)C(=O)c1nnc2c(n1)[nH]c1ccccc12	·	·	·	-5%[13.5 µM]	·
Nc1c2ccccc2nc2c(O)cccc12	·	-6%	-2[20.6 µM]	0%[20.9 µM]	1%
COc1ccccc1-n1cnc2cc(NCc3cccs3)ccc21	-81*	?	4	?	33%[38.3 µM]
CCOC(=O)C1=C(c2ccccc2)NC(=O)NC1c1ccc(OCC#N)c(OC)c1 (centres undefined)	?	-11%	?	?	5%[38.3 µM]
CC1CC(C)CN(C(=O)c2ccc(CSc3nc4ccncc4[nH]3)cc2)C1 (centres undefined)	39	5.6µM*	·	0%	0%
COc1cccc(Nc2n[nH]c(=S)s2)c1	?	10µM*	11	3.5µM*	7%
COC(=O)c1ccc(NC(=O)C2CCCN2S(=O)(=O)c2ccc(C)cc2)cc1 (centres undefined)	-119*	-3%	-2	11%	8%
COc1ccc(C2=C(N3CCN(c4cccc(C)c4C)CC3)c3ccccc3C2=O)cc1	·	·	16	·	·
COc1cccc(Nc2ncc3ncc(=O)n(C)c3n2)c1	·	·	·	-15%	-5%
CC(=O)Nc1ccc(NC(=O)c2ccccc2Sc2ccc([N+](=O)[O-])cc2Cl)cc1	-80*	-17%	-7	?	3%
O=C(O)CCC1COc2ccccc2O1 (centres undefined)	?	-6%	-1	6%	5%[38.3 µM]
O=C(Nc1ccncc1)c1ccc2c(c1)C(=O)N(CC1CCCO1)C2=O (centres undefined)	-4	-17%	·	5.6µM*	-4%
FC(F)Sc1nnc(-c2cccs2)n1-c1ccccc1	-80*	-12%	0	26%	3%[38.3 µM]
O[C@@H]1[C@@H]2c3cc4c(cc3CN3CCC(=C[C@@H]1O)[C@H]23)OCO4	·	-4%	-8[20.6 µM]	0%[20.9 µM]	6%
CN(C)c1ccc(C(=S)N2CCCCCC2)cc1	?	28µM*	4	?	30%[38.3 µM]
